For 40 sequences, PBM binding z-score results are on record in the supplement of paper PMC6555819.

The assay concerns VDR:RXRa (NR concentration 270 nM, RXRa partner concentration 90 nM). The experiment in a line: PBM binding z-score (relative to random genomic background probes); higher = stronger binding; sequences stand for … in GC…GCGATTGACAGCGTAGAATGAAGG
On the procedure:
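Protein-binding microarray (Agilent 4x180K custom design, double-stranded 60-nt probes: 5' GC cap, 34-nt variable region, 24-nt constant primer region; full probe sequence given). Purified or IVT nuclear receptor:RXRα heterodimers (3:1 NR:RXRα, mostly 270:90 nM) or homodimers were incubated for 1 h in PBS with 2% milk and no ligand, then detected with Alexa488 antibodies. Fluorescence from o1-orientation probes (~5 replicates averaged) was converted to z-scores against 500 random hg19 background probes. Variable regions are seed direct-repeat (DR0–DR5) sites, all their single-nucleotide variants and half-site ablations.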
Consider TCTGCTAGATCAACGATGGTCAGCTAATCTGCTA, for which the PBM binding z-score is -0.489.

Consider CAAACTAGGTAAAGGTCAAAGTCGGTTTGTGCCA, for which the PBM binding z-score was determined as 5.38.

For the sequence GCTGCTAGGTCAGGTTGGTAAGCTAACGGGTACG, the PBM binding z-score turned out to be 0.241.

The sequence CAAACTAGGTGAAGGTCAAAGTCGGTTTGTGCCA gave a PBM binding z-score of 3.79.

On to TCTTGGAGATCAAAGGTTAAGAAAGCCGAAGCCT, for which the PBM binding z-score came to 1.57.

TCTTGTAGATCAGCAGTTTAAGAAAGCTGGCCAA: the PBM binding z-score is -0.0839.

Take GCATATAGGTAATACAAGGTGAAACTCCGATTGT: the PBM binding z-score was 0.732.

Regarding CGTCCAAGGTCAATCCTAGGTCAGTGAAAGCATT, the PBM binding z-score was found to be 4.96.

Sequence ACTAGTTGGTCAGCTGAGGCCACACACAATTCGG had a PBM binding z-score of 0.307.

With CTCGAGAGGTCGGTTGAGGTGAGTATACGGATAA, the PBM binding z-score stood at 2.59.

Sequence CGTCCAATGTCAATGCTAGGTCAGTGAAAGCATT returned a PBM binding z-score of 0.803.

The sequence AGAATGAGGTTATACGTAGAGCAGGGAAGAAAGT yielded a PBM binding z-score of 1.23.

TCATATAGGCAATACAGGTGAAAGTCGGCATCTA came in with a PBM binding z-score of 0.582.

TCTTGTAGATCAGCAGGTTAAGAATGCTGGCCAA yielded a PBM binding z-score of 0.397.

Regarding CCAGACAGGTGAAAGGTTACTCAGTCTGGTACGC, the PBM binding z-score is 2.35.

CCTAGTTGGTCAAGGTCATACACGCTATAGGTAC displayed a PBM binding z-score of 4.33.

As to TAGCCTCGGTCATGCGGGCCAGTATAGTGTCGGC, the PBM binding z-score is -0.284.

Turning to AGAATGAGGTTATACGTAGATCAGAGAAGAAAGT, the PBM binding z-score is 1.29.

As for CCTAGTTGGTCAGTAGGTCACACACCGGATATGA, the PBM binding z-score was determined as 1.91.

As to AGAACGAGGGCACGCTGACTTGATAGCAGAGTAG, the PBM binding z-score stood at 1.02.

For the sequence GCGACTGGGGCATCAGCAGGTTGCCATAACTTAA, the PBM binding z-score was -0.532.

On to CCTTACGGGTCACTCCAGGTTATACCATCGGAGT, for which the PBM binding z-score was found to be 4.19.

CCCGCTAGGTCAATGGTCAGCTAAAGCAGCTCGC displayed a PBM binding z-score of 1.02.

Regarding ATTTCTAGGTAAAGATAGTTCAGTGAATGCAAAT, the PBM binding z-score came to 1.18.

Take TCTCGGAGGACACGAAGGTCAGAGCGTTCCAGAG: the PBM binding z-score came out at 2.42.

With TCTAGTTGGTAAAAGGTCACACACTCGAAATGCG, the PBM binding z-score amounted to 4.89.

In the case of CCGACTGGGGCATAACGTTACCATAAGCCAGCCC, the PBM binding z-score is -0.52.

Take ATATGTAGGTTAGCTGGGATCATTCAGACTAGGC: the PBM binding z-score worked out at 0.919.

Regarding CCTACTGAGCCACGAAAGGTCATTGATTCAGTGA, the PBM binding z-score stood at 3.97.

TAGCCTAGGTCATGCGGGCCCGTATAGTGTCGGC yielded a PBM binding z-score of 1.97.

Regarding ACAGACAGGTGATGAAGGTTACTCAGGCTATCAT, the PBM binding z-score was determined as 1.64.

For TCTGCTATGTCAGTTGGTCAGCTAACGAGCTGCC, the PBM binding z-score was -0.176.

CAGCCTAGGTCAGGGCCAGTATAGGAGGAACGTT had a PBM binding z-score of 0.31.

TCTTGTAGATCATAGGTTAAGAAAGCCGAAGCCT showed a PBM binding z-score of 0.86.

Regarding CCTACTGGCCCATCAGGTCATTGATATCAACGTT, the PBM binding z-score is 1.78.

In turn, AGAATAAGGTTATTAAGATCAGGGAATTGCGGTC had a PBM binding z-score of 1.95.

Turning to CGTCAAAGTTCAAGGTAACTTAACAGAAAGCAGC, the PBM binding z-score amounted to 3.73.

In turn, ATCTCTAGGTAAGCAAGTTCAGTGAATGCCGAAC displayed a PBM binding z-score of 3.03.

Sequence CCTGCTGGGTCATGGTCAGCTAATCTACAGTATG returned a PBM binding z-score of 1.28.

Sequence GTTCCAAGGTGAATAGGTCGTTGATGAGTAGGCG yielded a PBM binding z-score of 1.08.
